The results in this text go back to PubChem BioAssay (NCATS).

The structures appear in SMILES notation. Unmarked numbers belong to inactive results. Results filed as inconclusive are left out. Active and inactive are the calls of the source. The call rests on the fitted dose curve; in most records, active means well fitted curve in the direction sought with a large enough effect; inconclusive means small, poorly fitted or top-dose-only effect, or another doubt; inactive means no such curve, though single readings can be large; an effect the other way counts as inactive or inconclusive.

Test [1] can be described thus: HPAF-II 24hr Apoptosis Induction qHTS against the NCATS CANVASS Library (AID 1347356). The gist of the method: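 Caspase-Glo 3/7 luminescence, read after 15 min room-temperature development, measures apoptosis in HPAF-II cells treated 24 h at 37 degrees C with an 11-point concentration series; 500 cells/well; doxorubicin control.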
Background: qHTS replaces the single test concentration by a dilution series.

Test [2] in a line: HEK293 18hr Apoptosis Induction qHTS against the NCATS CANVASS Library (AID 1347357). The gist of the method:
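HEK293 cells (500/well, DMEM + 10% FBS) treated with an 11-point series for 18 h at 37 degrees C. Caspase-3/7 activity read by Caspase-Glo luminescence after 15 min at room temperature.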

Test [3] can be described thus: HEK293 24hr Apoptosis Induction qHTS against the NCATS CANVASS Library (AID 1347359). The gist of the method:
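HEK293 cells (500/well, DMEM + 10% FBS) were exposed to compounds in an 11-point series for 24 hours at 37 degrees C, then caspase-3/7 activity was read by Caspase-Glo DEVD luciferase luminescence after 15 min.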

Test [4] in a line: HPAF-II 18hr Apoptosis Induction qHTS against the NCATS CANVASS Library (AID 1347360). The gist of the method: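 HPAF-II cells at 500/well were exposed for 18 h at 37 C to an 11-point compound series. Caspase-3/7 activity was read by Caspase-Glo luminescence after 15 min at RT.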
Test [5] concerns NAD(P)H diaphorase (Clostridium kluyveri). The test is described as follows: Diaphorse counterscreen qHTS: Assay Interference Panel against the NCATS CANVASS Library (AID 1347362). Further: potency means the concentration at half of the fitted maximal effect. The procedure, abridged:
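Clostridium kluyveri diaphorase in PBS with 0.01% Tween-20 was preincubated 15 min at room temperature in the dark with compounds (11-point series). Resorufin fluorescence (ex 525/20, em 598/25) was read 5 min after adding resazurin/NADH.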
(In general: The purpose of a counterscreen is to sort out artefacts and off-target activity.)

The target of test [6] is Luciferin 4-monooxygenase (Photinus pyralis) (UniProt P08659). The test can be described thus: Firefly luciferase counterscreen qHTS: Assay Interference Panel against the NCATS CANVASS Library (AID 1347363). Further: series mostly up to about 57 µM. The procedure, abridged:
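Purified P. pyralis luciferase was added to compounds (11-point series) preincubated 15 min at room temperature with substrate containing 0.013 mM D-luciferin and 0.013 mM ATP; luminescence was read after 5 min.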

The nature of test [7]: KB-3-1 Cancer Cell Toxicity qHTS against the NCATS CANVASS Library (AID 1347366). Further: nearly all actives have a fitted effect of over 75% in size. The gist of the method:
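KB-3-1 cells (500/well) in DMEM with 10% FBS were exposed to compounds for 72 h at 37C. Viability was read by CellTiter-Glo luminescence.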

A short description of test [8]: qHTS for ATAD5 Agonist screened against the NCATS CANVASS Library (AID 1347367).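 Further: luciferase reporter driven by ATAD5 which rises upon DNA damage.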 The gist of the method: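 Luciferase reporter under ATAD5 control, stably integrated in HEK293T cells (2000/well). Compounds (11 points) incubated 16 h at 37C; viability read first by CellTiter-Fluor, then luminescence reporting ATAD5 activation. MMS positive control.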
The nature of test [9]: MCF7 Cancer Cell Toxicity qHTS against the NCATS CANVASS Library (AID 1347369). Further: potency means the concentration at half of the fitted maximal effect. The procedure, abridged:
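MCF7 cells (500/well) were exposed 72 h at 37 °C to compounds in an 11-point series. Viability was read as ATP content by CellTiterGlo luminescence.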

Test [10] in a line: qHTS for ATAD5 Antagonist screened against the NCATS CANVASS Library (AID 1347370). Further: nearly all actives have a fitted effect of over 65% in size. Further: potency means the concentration at half of the fitted maximal effect. The gist of the method: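 Compounds (11-point) co-dosed with 10 µM 5-FUrd for 16 h at 37 °C onto HEK293T-ATAD5 luciferase reporter cells. Viability measured by CellTiter-Fluor fluorescence, then ATAD5 reporter signal by luminescence.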
The nature of test [11]: J3T Cancer Cell Toxicity qHTS against the NCATS CANVASS Library (AID 1347371). Further: potency means the concentration at half of the fitted maximal effect. The procedure, abridged: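 Cytotoxicity read as CellTiterGlo ATP luminescence after 72 h incubation (37C, 5% CO2) of J3T canine glioma cells (500/well) with an 11-point compound series.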
Test [12] has as its target Nuclear receptor subfamily 1 group I member 3 (Homo sapiens) (UniProt Q14994). The test can be described thus: qHTS for Constitutive Androstane Receptor (CAR) Antagonist screened against the NCATS CANVASS Library (AID 1347372).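 Further: cells stimulated with 50 nM CITCO agonist so inhibition reflects antagonism; luciferase from CYP2B6 promoter reporter driven by hCAR in HepG2 cells; series mostly up to about 46 µM.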 The gist of the method:
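Cells were seeded and left 4hr to attach, then received compound at 11 concentrations and 50 nM CITCO. Following 24hr incubation, fluorescence viability and luciferase luminescence were read sequentially.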

Test [13] has the same target. The test is described as follows: qHTS for Constitutive Androstane Receptor (CAR) Agonist screened against the NCATS CANVASS Library (AID 1347373).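 Further: every well also contained 1.5 µM PK11195 alongside the test compound.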 Further: potency means the concentration at half of the fitted maximal effect. The gist of the method: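 Agonist mode with 1.5uM PK11195 present: compounds for 24hr on HepG2-hCAR-CYP2B6 cells. CellTiter-Fluor fluorescence (ex 405, em 540 nm) gives viability; ONE-Glo luminescence reports CAR activation.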

Test [14] can be described thus: 10-beta competent E. coli microbial cell viability qHTS against the NCATS CANVASS Library (AID 1347376). Further: series mostly up to about 46 µM. The gist of the method:
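Read-out: BacTiter-Glo ATP luminescence, taken 20 min after reagent addition. Beforehand, 10-beta competent E. coli at 0.2 OD had been incubated overnight at 37C with compounds at 11 concentrations.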

A short description of test [15]: qHTS for H2AX Agonists against the NCATS CANVASS Library (AID 1347378). The procedure, abridged:
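CHO-K1 cells (1000/well, overnight at 37C) exposed to compounds at several concentrations for 3 hr at 37C, 0.76% DMSO final. Lysates read by TR-FRET (phospho-H2AX S139 Eu-cryptate antibody / H2AX-d2 antibody) after 24 hr at room temperature; 665/615 nm ratio.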

A short description of test [16]: qHTS for Inflammasome Signaling Inhibitors: IL-1-beta AlphaLISA screen against the NCATS CANVASS Library (AID 1347379).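 Further: human THP-1 cells primed with LPS then triggered with ATP.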 The procedure, abridged:
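Secreted IL-1B from human THP-1 cells quantified by AlphaLISA 16 hr after compound addition (final up to 57.5 uM). A 1 hr compound pretreatment preceded inflammasome activation with 250 ng/mL LPS plus 1.25 mM ATP (final).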

Test [17] can be described thus: Inflammasome Signaling qHTS Counterscreen: IL-1-beta AlphaLISA counterscreen against the NCATS CANVASS Library (AID 1347381).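 Further: cell-free check with purified IL-1β in medium and no THP-1 cells; series mostly up to about 57 µM.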 The procedure, abridged: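 Purified IL-1-beta (4 pg/well) + compound, 11-pt conc. series; acceptor beads 6 ug/mL + biotin-Ab 0.6 nM final, 1 h RT; SA-donor 24 ug/ml final, 30 min dark RT; read ex 680/em 615.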
Test [18] is described as follows: Cytotoxicity qHTS for assessment of Hepg2 cells membrane integrity screened against the NCATS CANVASS Library (AID 1347387). The procedure, abridged:
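Membrane damage quantified as fluorescent LDH-release signal (ex 560, em 590 nm) in HepG2 cells treated 5 hr at 37C. qHTS format, 11 concentrations spanning 0.59 nM - 46 uM final, cells plated at 2000 per well the night before.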

Test [19] can be described thus: Viability qHTS for inhibitors of the SERCaMP assay screened against the NCATS CANVASS Library (AID 1347400). Further: nearly all actives have a fitted effect of over 70% in size. Further: potency means the concentration at half of the fitted maximal effect. The procedure, abridged: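 CellTiter-Glo luminescence measured cytotoxicity after 48 h at 37C of compound treatment (11-point series). Cells were SH-SY5Y-GLuc SERCaMP MJH297 derivatives, seeded at 1000 per well 4 h beforehand.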
Test [20] is described as follows: G06 Cancer Cell Toxicity qHTS against the NCATS CANVASS Library (AID 1347368). Further: nearly all actives have a fitted effect of over 60% in size. Further: potency means the concentration at half of the fitted maximal effect. The procedure, abridged:
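Viability measured by CellTiterGlo ATP luminescence after 72 hr at 37C, 5% CO2. Canine G06 glioma cells plated at 500/well. Compounds tested as 11-point qHTS titrations.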

Chain of Nuclear receptor subfamily 1 group I member 3 (Homo sapiens) (Q14994 whole entry, looked up): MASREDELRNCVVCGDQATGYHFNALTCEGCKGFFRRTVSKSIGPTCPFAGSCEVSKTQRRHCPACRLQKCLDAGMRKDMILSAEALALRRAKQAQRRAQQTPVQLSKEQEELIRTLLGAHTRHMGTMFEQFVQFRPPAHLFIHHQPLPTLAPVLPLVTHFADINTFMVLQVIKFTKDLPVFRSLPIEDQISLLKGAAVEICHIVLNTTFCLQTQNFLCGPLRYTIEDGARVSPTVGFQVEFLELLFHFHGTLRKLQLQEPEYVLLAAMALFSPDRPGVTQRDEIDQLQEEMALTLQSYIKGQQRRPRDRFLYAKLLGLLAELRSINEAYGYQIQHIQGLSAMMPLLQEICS
Chain of Luciferin 4-monooxygenase (Photinus pyralis) (P08659 whole entry, looked up): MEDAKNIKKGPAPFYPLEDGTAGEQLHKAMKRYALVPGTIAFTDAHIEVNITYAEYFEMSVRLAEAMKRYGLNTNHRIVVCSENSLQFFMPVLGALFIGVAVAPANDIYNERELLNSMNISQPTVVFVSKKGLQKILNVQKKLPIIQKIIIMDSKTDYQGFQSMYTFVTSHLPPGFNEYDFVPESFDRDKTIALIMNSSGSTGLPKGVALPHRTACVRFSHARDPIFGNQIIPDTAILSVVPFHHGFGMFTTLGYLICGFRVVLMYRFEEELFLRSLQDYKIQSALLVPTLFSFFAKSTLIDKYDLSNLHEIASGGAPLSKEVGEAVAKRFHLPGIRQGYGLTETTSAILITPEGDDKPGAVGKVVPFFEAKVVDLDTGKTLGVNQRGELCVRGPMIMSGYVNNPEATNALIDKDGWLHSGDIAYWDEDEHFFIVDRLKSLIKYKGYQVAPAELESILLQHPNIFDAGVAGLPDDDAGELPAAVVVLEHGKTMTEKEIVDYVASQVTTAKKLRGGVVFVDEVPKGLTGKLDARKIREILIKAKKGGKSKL

Turning to `COc1c(O)cc2c(c1O)C(=O)c1c(coc1C)C2=O`, the compound was classed as inactive in test [1], in test [14], in test [17] and in test [18]. Further, the Potency result in test [2], in [3], in [4], in test [5], in test [6] and in test [7] was “inactive” throughout. For the same compound, the Potency result in test [8], in [9], in test [10], in test [11], in [12] and in test [13] was “inactive” in each case. Further, the Potency result in [15], in test [16] and in [19] was “inactive” in each case.
For `C/C=C/C1C=CC2CC(C)CC(C)C2C1C(=O)CC(=O)NC(CO)C/C=C/CCCCC` (configuration not stated), the compound was classed as inactive in test [1], in test [14], in test [17] and in test [18]. Moreover, the Potency result in [2], in test [3], in [4], in test [6], in test [7] and in test [8] was “inactive” throughout. Besides, the Potency result in test [11], in test [12], in [13], in test [15] and in test [19] was “inactive” each time. Also, the Potency in [20] is 1.32 µM (active); in test [10], 23.4 µM (active).
Consider `CC(=O)O[C@H]1c2ccccc2-c2c3c(cc4c2[C@@H]1N(C(C)=O)CC4)OCO3`, for which the compound was called inactive in [1], in [14], in test [17] and in test [18]. Further, the Potency entry in test [2], in test [3], in [4], in [5], in [6] and in [7] was “inactive” each time. In addition, the Potency result in test [8], in test [20], in [9], in test [10], in test [11] and in test [12] was “inactive” each time. The Potency result in test [13], in [15] and in test [16] was “inactive” each time.
Regarding `COc1cc2c(c(O)c1O)C(=O)c1c(coc1C)C2=O`, the compound was classed as inactive in test [1], in test [17] and in test [18]. The Potency entry in [2], in test [3], in test [4], in test [7], in test [8] and in test [10] was “inactive” in each case. Also, in [12], the Potency result is “inactive”. Moreover, the Potency was 4.31 µM (active) in test [5]; 11.8 µM (active) in test [20]; 7.39 µM (active) in test [9]; 26.4 µM (active) in test [11]; 24.3 µM (active) in [16]; 15.2 µM (active) in test [19].
On to `O=C1CC2OCC=C3CN4C5CC3C2[C@@H]2N1c1ccccc1[C@]52C[C@@H]4C1=C[C@H]2C3CC4N(CC[C@@]45c4ccccc4N(C1=O)[C@@H]25)C/C3=C/CO` (some centres not stated), for which the result in test [1], in [14], in test [17] and in test [18] was inactive. In addition, the Potency entry in test [2], in test [3], in test [4], in test [5], in [6] and in test [8] was “inactive” each time. For the same compound, the Potency entry in test [9], in test [12] and in [15] was “inactive” in each case. The Potency is 23.5 µM (active) in test [20], 11.7 µM (active) in [13] and 24.3 µM (active) in [16].
Consider `CC(C)=CCC[C@]12c3cc4c(cc3CC[C@@]1(C)[C@H](C)CC[C@@H]2O)[nH]c1ccccc14`, for which the call in test [1], in test [14], in [17] and in test [18] was inactive. In addition, the Potency entry in [2], in test [3], in [4], in [5], in test [6] and in test [7] was “inactive” in each case. Further, the Potency entry in test [8], in test [20], in [9], in test [10], in test [11] and in [12] was “inactive” in each case. The Potency entry in test [13], in [15], in test [16] and in test [19] was “inactive” in each case.
